Results taken from PubChem BioAssay (NCATS).
Results filed as inconclusive are left out. Activity calls are given as the source filed them. Unless noted, calls come from the whole dose curve; as a rule, active = well fitted curve in the direction sought with a large enough effect; inconclusive = small, poorly fitted or top-dose-only effect, or another doubt; inactive = no such curve, though single readings can be large; an effect the other way counts as inactive or inconclusive.

Experiments:
[1] = qHTS for Inhibitors of Cell Surface uPA Generation: Validation Assay (AID 493164);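 note: RAW 264.7 macrophage cells exposed to compound for 18 h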
Procedure, shortened: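 RAW 264.7, 4000 cells/well, o/n plating; cpd 7-pt 1:5 dilution 2.45 nM–38.3 uM final; 18 h, 37 C/5% CO2; ATP-Lite, 5 s luminescence exposure.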

[2] = molecular target: Phosphoglycerate kinase, glycosomal (Trypanosoma brucei brucei) (UniProt P07378); test: qHTS Validation Assay to Find Inhibitors of Phosphoglycerate Kinase (AID 504547)
Chain of Phosphoglycerate kinase, glycosomal (Trypanosoma brucei brucei) (P07378 whole entry, looked up): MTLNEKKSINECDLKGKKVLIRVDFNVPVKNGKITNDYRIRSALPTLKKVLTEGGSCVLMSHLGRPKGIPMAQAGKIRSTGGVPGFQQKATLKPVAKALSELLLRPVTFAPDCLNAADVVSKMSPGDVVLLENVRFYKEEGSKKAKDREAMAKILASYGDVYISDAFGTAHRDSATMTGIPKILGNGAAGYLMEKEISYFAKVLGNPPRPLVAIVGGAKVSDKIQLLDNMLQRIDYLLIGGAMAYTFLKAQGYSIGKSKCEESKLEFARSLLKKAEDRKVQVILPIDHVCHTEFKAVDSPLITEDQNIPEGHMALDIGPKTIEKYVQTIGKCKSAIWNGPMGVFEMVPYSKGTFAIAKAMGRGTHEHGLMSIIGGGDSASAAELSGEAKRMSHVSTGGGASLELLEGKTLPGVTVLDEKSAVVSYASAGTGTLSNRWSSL
Procedure, shortened: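 Inhibition of the enzyme is judged by a Kinase-Glo Plus luminescent signal following a one-hour incubation at room temperature. Because 1,3-BPG is unstable, it is made in situ by GAPDH at 100nM final; no-PGK wells define the baseline.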

[3] = molecular target: phosphoglycerate mutase (Leishmania major) (UniProt Q4Q090); test: qHTS Validation Assay to Find Inhibitors of Phosphoglycerate Mutase (AID 504548); note: series mostly up to about 58 µM
Chain of phosphoglycerate mutase (Leishmania major) (Q4Q090 1-553): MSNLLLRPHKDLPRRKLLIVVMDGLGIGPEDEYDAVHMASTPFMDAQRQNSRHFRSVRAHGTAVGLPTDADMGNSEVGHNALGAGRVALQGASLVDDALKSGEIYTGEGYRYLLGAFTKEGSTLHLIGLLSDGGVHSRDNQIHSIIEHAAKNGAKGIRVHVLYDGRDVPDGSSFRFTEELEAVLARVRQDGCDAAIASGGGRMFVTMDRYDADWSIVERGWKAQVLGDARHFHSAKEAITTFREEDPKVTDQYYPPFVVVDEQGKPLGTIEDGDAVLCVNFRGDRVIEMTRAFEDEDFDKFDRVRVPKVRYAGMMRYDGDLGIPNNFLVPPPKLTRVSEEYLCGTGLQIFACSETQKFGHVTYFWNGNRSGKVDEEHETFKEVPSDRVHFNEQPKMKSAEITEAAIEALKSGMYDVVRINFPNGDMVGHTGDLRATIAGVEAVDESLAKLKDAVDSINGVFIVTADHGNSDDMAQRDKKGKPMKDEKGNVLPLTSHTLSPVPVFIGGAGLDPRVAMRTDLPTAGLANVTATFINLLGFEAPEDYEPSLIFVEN
Procedure, shortened: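 Luminescent end-point read-out via Kinase-GloPlus after a 10-minute development. Reaction: 1.25nM Leishmania major PGAM with substrate and compound, 45 minutes at room temperature in TEA buffer (pH 7.6) with MgCl2 and Tween-20.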

[4] = qHTS for Inhibitors of ATXN expression: Validation of Cytotoxic Assay (AID 588349)
Procedure, shortened: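 HEK293 cells were dosed with titrated compounds for 72 hr at 37 degrees C. Viability was read by CellTiter Glo luminescence, with intracellular ATP as the marker of cell survival.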

[5] = qHTS for Inhibitors of ATXN expression: Validation (AID 588378); note: series mostly up to about 57 µM; nearly all actives have a fitted effect of over 75% in size
Procedure, shortened: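 Luminescence from an ATXN2-FFLuc reporter in HEK293 cells served as read-out after 24 h compound treatment at 37 degrees C; CellTiter-Fluor fluorescence was recorded first to assess viability.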

[6] = molecular target: Glutaminase kidney isoform, mitochondrial (Homo sapiens) (UniProt O94925); test: qHTS for Inhibitors of Glutaminase (GLS): LOPAC Validation (AID 624146);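 note: glutamate product detected by oxidase and peroxidase coupled Amplex red fluorescence gain; series mostly up to about 46 µM; nearly all actives have a fitted effect of over 60% in size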
Chain of Glutaminase kidney isoform, mitochondrial (Homo sapiens) (O94925 whole entry, looked up, canonical isoform): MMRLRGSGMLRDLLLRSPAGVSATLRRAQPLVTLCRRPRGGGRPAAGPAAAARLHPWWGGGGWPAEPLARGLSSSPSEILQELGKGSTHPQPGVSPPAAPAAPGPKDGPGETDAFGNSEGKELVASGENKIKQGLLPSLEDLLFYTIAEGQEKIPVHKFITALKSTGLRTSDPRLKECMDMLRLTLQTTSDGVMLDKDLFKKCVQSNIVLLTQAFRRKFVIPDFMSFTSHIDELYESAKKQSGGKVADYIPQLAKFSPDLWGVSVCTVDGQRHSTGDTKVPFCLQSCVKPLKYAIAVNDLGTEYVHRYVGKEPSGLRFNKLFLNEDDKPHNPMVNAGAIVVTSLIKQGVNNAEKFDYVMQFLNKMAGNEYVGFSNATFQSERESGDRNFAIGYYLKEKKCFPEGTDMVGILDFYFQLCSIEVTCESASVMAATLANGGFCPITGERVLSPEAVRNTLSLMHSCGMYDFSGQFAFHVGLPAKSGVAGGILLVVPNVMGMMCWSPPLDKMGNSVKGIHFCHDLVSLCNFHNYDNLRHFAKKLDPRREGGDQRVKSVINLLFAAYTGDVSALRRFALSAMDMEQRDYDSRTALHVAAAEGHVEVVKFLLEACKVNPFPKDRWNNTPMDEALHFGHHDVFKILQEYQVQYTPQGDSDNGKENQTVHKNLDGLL
Procedure, shortened: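 hKGA in 45 mM KH2PO4 pH 8.2, 0.02% Tween-20 with pin-transferred compounds; 1 mM L-glutamine (stock) plus glutamate oxidase/HRP/Amplex Red coupling added. Fluorescence read initially and after 30 min at RT.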

[7] = qHTS of Trypanosoma Brucei Inhibitors: LOPAC Validation (AID 624147)
Procedure, shortened: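 Luminescent Kinase-Glo Plus end-point after 45 min room-temperature reaction of T. brucei pyruvate kinase started with 130 uM ADP (final). Buffer TEA 50 mM pH 7.2 with KCl, MgCl2, BSA, Tween-20; titration-based qHTS with fitted concentration-effect curves.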

[8] = molecular target: Glucagon-like peptide 1 receptor (Homo sapiens) (UniProt P43220); test: qHTS of GLP-1 Receptor Agonists: LOPAC Validation (AID 624148);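 note: luminescence from a luciferase reporter switched on by cAMP; higher luminescence signal means agonism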
Chain of Glucagon-like peptide 1 receptor (Homo sapiens) (P43220 whole entry, looked up): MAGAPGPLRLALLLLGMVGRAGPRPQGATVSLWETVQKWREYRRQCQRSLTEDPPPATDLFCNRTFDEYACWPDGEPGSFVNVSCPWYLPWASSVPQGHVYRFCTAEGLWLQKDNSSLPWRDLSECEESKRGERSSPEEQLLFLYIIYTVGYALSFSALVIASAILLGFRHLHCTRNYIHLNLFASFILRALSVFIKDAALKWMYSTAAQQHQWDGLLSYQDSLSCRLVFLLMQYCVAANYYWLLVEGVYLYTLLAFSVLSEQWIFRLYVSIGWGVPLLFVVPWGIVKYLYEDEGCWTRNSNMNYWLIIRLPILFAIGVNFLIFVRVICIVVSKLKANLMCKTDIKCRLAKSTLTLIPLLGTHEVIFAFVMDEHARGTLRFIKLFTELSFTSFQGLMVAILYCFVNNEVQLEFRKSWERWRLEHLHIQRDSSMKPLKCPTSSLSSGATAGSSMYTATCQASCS
Procedure, shortened: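 Agonism scored as increased luciferase luminescence driven by cAMP in HEK293 clones carrying GLP-1R. Cells settled 12 hours, received compound for 4-6 hr at 37 deg C, 5% CO2, and were read after 12 min detection reagent at RT.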

[9] = qHTS of Nrf2 Activators: LOPAC Validation (AID 624149)
Procedure, shortened: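 AREc32 cells carrying an ARE-driven firefly luciferase were grown overnight in OPTI-MEM with 5% FBS, then exposed to compounds for 24 hr at 37 deg C. Luciferase signal was read after 30 min with Steady-Glo at RT.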

[10] = HTS Assay for Allosteric Antagonists of the Human D2 Dopamine Receptor: Hit Validation in HTRF (AID 624455);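 note: stable D1 dopamine receptor cell line scored for blocking the D1 response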
Procedure, shortened: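 Hits were examined in an HTRF assay using cells stably expressing the D1 dopamine receptor, scoring inhibition of the D1-mediated response. The preceding primary screen tracked calcium flux after an EC80 dopamine addition in force-coupled, inducible Hek293 Trex D2 cells.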

[11] = molecular target: Arylsulfatase A (Homo sapiens) (UniProt P15289); test: qHTS screen for enhancers of Arylsulfatase A (ASA1): LOPAC Validation Assay (AID 720538)
Chain of Arylsulfatase A (Homo sapiens) (P15289 whole entry, looked up): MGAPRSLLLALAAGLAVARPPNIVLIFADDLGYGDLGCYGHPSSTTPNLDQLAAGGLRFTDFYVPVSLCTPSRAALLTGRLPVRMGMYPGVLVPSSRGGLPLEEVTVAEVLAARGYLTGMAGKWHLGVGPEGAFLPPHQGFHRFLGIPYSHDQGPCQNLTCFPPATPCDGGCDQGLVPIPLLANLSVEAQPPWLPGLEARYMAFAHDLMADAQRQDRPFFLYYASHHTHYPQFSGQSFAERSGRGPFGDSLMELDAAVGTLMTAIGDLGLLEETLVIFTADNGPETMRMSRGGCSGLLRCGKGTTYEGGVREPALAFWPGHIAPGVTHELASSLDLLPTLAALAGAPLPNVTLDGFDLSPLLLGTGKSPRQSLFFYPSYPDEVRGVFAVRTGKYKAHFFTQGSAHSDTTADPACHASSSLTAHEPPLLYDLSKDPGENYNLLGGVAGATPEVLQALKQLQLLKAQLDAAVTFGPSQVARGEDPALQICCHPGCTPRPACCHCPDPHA
Procedure, shortened: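 SV40-transformed skin fibroblasts from an MLD patient (ASA-I179S) were treated with compounds for 48h at 37 degree C, then lysed with 0.5mM pNCS final substrate for 14h at room temperature; NaOH stop, fluorescence read (Ex=525 nm; Em=598 nm).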

[12] = qHTS for compounds that reverse cellular toxicity of Amyloid beta (A-beta) peptide in yeast: LOPAC Validation Assay (AID 720559)
Procedure, shortened: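 Yeast cells expressing toxic A-beta were combined with pinned compounds in growth medium and incubated 48 hr at 30 C. Growth was read as absorbance at 600 nm and normalized to DMSO and to an equimolar FeCl3/clioquinol positive control.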

[13] = qHTS for Activators of Parkin Expression: LOPAC Validation Assay (NLuc Reporter) (AID 720572)
Procedure, shortened: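 Parkin promoter-driven FLuc/NLuc neuronal reporter cells; 24 h plating, 7-pt dose response, 24 h at 37 C/5% CO2; FLuc then NanoLuc reagent, 10 min each, luminescence; DMSO/positive control normalized.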

[14] = qHTS for Activators of Parkin Expression: LOPAC Validation Assay (FLuc Reporter) (AID 720573)
Procedure, shortened: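 Neuronal cell line stably carrying FLuc/NLuc coincidence reporter under Parkin promoter; cells plated 24 h, then compounds added in 7-point dose response for 24 h at 37 C. FLuc luminescence read; normalized to DMSO and positive control (100%).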

[15] = molecular target: T1, Hexokinase-4 (Homo sapiens) + Glucokinase regulatory protein (Homo sapiens) (UniProt P35557+Q14397); test: qHTS assay for inhibitors of recombinant human GCK-GKRP interaction: Diaphorase-coupled assay (AID 743205)
T1 sequence (P35557 whole entry, looked up): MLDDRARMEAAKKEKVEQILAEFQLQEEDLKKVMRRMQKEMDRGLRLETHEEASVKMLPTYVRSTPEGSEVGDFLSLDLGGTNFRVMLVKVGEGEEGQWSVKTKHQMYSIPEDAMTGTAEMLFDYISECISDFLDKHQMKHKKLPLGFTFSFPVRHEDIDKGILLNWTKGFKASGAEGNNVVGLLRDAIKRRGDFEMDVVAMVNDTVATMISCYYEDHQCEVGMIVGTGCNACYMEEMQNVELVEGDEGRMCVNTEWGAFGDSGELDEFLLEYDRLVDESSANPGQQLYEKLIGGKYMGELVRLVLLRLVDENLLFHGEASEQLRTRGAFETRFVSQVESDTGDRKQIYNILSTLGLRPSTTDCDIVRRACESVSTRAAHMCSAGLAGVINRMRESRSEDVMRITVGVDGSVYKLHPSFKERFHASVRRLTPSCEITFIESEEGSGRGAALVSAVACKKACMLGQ
T1 sequence (Q14397 whole entry, looked up): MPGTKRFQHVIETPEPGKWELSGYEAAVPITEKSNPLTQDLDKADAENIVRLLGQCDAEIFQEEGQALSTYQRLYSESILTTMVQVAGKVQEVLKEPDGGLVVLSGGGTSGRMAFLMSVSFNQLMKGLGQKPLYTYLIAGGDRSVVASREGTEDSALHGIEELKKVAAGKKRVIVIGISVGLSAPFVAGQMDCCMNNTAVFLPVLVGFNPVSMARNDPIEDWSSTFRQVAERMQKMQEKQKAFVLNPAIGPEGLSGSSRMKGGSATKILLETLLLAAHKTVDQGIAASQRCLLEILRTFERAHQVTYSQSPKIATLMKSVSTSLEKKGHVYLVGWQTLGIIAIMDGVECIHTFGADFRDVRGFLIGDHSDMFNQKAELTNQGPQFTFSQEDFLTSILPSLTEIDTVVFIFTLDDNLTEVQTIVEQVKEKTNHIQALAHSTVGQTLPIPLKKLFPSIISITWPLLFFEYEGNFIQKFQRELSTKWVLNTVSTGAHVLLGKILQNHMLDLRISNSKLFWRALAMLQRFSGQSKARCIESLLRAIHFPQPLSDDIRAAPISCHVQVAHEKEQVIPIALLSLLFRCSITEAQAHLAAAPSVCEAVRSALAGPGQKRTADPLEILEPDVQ
Procedure, shortened: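 GST-GCK (10 nM) with FLAG-GKRP (10 nM), 5 mM glucose and 0.4 mM ATP in pH 7.6 Hepes; compounds preincubated 20 min with substrate. G6PDH/diaphorase coupling converts resazurin to resorufin, read kinetically (ex 525/em 590 nm) for 30 min.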

[16] = molecular target: T1, Hexokinase-4 (Homo sapiens) + Glucokinase regulatory protein (Homo sapiens); test: qHTS assay for inhibitors of recombinant human GCK-GKRP interaction: ADP-Glo assay (AID 743206)
Procedure, shortened: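 GST-GCK and FLAG-GKRP (15 nM each in the dispensed mix, with 2 uM S6P) react with 0.4 mM ATP and 5 mM glucose (final) in Hepes pH 7.6 for 60 min at room temperature. ADP is measured by ADP-Glo luminescence.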

[17] = molecular target: T1, Hexokinase-4 (Homo sapiens) + Glucokinase regulatory protein (Homo sapiens); test: qHTS assay for inhibitors of recombinant human GCK-GKRP interaction: HTRF assay (AID 743207)
Procedure, shortened: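 GST-GCK and FLAG-GKRP (5 nM each) were combined with 2 uM S6P in pH 7.1 Hepes/MgCl2/KCl/DTT buffer, then compound and anti-FLAG XL665/anti-GST K antibodies were added. After 60 min at room temperature, HTRF 665/615 nm emission was read.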

[18] = Natriuretic polypeptide receptor (hNpr1) antagonism - Pilot counterscreen GloSensor control cell line (AID 1347045; calls by dose curve; note: series mostly up to about 38 µM)
Procedure, shortened: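 HEK293 cells carrying the GloSensor cGMP sensor (GIP/pGS-40F) were loaded with 2% GloSensor reagent for 2 h, exposed to compounds for 30 min, and then stimulated with 50 uM sodium nitroprusside for 20 min at room temperature.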

[19] = molecular target: Atrial natriuretic peptide receptor 1 (Homo sapiens) (UniProt P16066); test: Natriuretic polypeptide receptor (hNpr1) antagonism - Pilot screen (AID 1347049; calls by dose curve;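 note: agonist-evoked cGMP luminescence read 20 min after hNppA addition; series mostly up to about 58 µM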)
Procedure, shortened: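 Readout is cGMP-driven firefly luciferase luminescence in HEK293 cells carrying hNpr1 and a PDE5-domain GloSensor, read before and 20 min after 0.1 nM hNppA stimulation. Cells had 2% substrate reagent for 2 h and test compound for 30 min.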

[20] = molecular target: Atrial natriuretic peptide receptor 2 (Homo sapiens) (UniProt P20594); test: Natriuretic polypeptide receptor (hNpr2) antagonism - Pilot subtype selectivity assay (AID 1347050; calls by dose curve)
Procedure, shortened: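 Pilot selectivity screen against hNpr2: HEK293 cGMP-sensor cells are treated with LOPAC1280 compounds, then with hNppC peptide at 1 nM final. The cGMP-driven luminescence change over 20 min at room temperature is the read-out.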

[21] = molecular target: T2, Tyrosine-protein phosphatase non-receptor type substrate 1 (Homo sapiens) + Leukocyte surface antigen CD47 (Homo sapiens) (UniProt P78324+Q08722); test: CD47-SIRPalpha protein protein interaction - LANCE assay qHTS validation (AID 1347057; active = well fitted curve in the direction sought with a large enough effect in the signal ratio, with a control signal flat, not every such curve was filed as active; the % refers to the signal ratio; note: series mostly up to about 38 µM)
T2 sequence (P78324 whole entry, looked up): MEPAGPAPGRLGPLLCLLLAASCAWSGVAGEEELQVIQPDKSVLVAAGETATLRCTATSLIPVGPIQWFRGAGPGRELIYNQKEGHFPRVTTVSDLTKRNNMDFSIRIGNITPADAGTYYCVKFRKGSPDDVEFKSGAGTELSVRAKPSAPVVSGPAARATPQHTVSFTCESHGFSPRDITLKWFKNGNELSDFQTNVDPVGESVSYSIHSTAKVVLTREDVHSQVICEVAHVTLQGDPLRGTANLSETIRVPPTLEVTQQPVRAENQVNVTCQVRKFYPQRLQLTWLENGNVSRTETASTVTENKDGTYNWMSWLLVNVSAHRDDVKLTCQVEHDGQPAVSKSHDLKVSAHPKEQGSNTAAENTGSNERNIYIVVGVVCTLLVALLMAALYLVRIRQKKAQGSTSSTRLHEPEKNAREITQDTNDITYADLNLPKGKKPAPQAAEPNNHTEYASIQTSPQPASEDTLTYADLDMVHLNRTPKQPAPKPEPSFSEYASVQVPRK
T2 sequence (Q08722 whole entry, looked up): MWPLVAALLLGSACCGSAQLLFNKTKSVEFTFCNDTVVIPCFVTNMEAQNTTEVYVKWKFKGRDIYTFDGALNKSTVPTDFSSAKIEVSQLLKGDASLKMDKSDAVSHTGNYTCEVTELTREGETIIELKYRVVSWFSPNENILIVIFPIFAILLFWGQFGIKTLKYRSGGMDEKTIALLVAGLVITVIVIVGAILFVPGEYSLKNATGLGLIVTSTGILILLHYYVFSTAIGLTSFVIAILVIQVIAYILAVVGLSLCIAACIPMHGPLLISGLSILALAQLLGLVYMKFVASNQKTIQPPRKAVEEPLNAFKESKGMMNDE
Procedure, shortened: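 First, His-tagged CD47 and Eu-labelled anti-His antibody met the compound for 30 min; next, site-specifically biotinylated SIRPalpha was added for 30 min; finally streptavidin-APC was added before reading the TR-FRET ratio.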

[22] = molecular target: T2, Tyrosine-protein phosphatase non-receptor type substrate 1 (Homo sapiens) + Leukocyte surface antigen CD47 (Homo sapiens); test: CD47-SIRPalpha protein protein interaction - HTRF assay qHTS validation (AID 1347058; active = well fitted curve in the direction sought with a large enough effect in the signal ratio, not every such curve was filed as active; the % refers to the signal ratio;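 note: recombinant soluble extracellular CD47 with His tag and biotinylated SIRPalpha domains; series mostly up to about 38 µM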)
Procedure, shortened: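 TR-FRET read (Ch1/Ch2 ratio) of soluble extracellular CD47 and Avi-biotinylated SIRPalpha domains in PBS pH 7.4 with 0.05% IGEPAL; 7-point compound titration. Sequential 30 min room-temperature steps; non-biotinylated SIRPalpha as control inhibitor.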

[23] = molecular target: T2, Tyrosine-protein phosphatase non-receptor type substrate 1 (Homo sapiens) + Leukocyte surface antigen CD47 (Homo sapiens); test: CD47-SIRPalpha protein protein interaction - Alpha assay qHTS validation (AID 1347059);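 note: bead proximity luminescence from CD47 binding SIRPalpha after compound preincubation with SIRPalpha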
Procedure, shortened: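 Binding is measured by AlphaScreen proximity: Ni-NTA acceptor beads capture His-CD47, streptavidin donor beads capture biotin-SIRPalpha. Each of three additions (SIRPalpha with compound, CD47, beads) incubates 30 min at room temperature protected from light.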

[24] = molecular target: Parathyroid hormone/parathyroid hormone-related peptide receptor (Homo sapiens) (UniProt Q03431); test: qHTS for PTHR1 Agonists: Optimization Screen against the NCGC LOPAC library (AID 1347079);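 note: GloSensor cAMP luminescence in HEK-293 GP2 cells expressing human PTHR1 with IBMX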
Procedure, shortened: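 Compounds were tested across a qHTS titration. PTHR1-expressing GP2 cells report cAMP rises via GloSensor luminescence after 1 hr compound exposure at 37C with IBMX present.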

[25] = test system: Zika virus NS2B-NS3 protease (unlinked); test: Optimization of GU AMC qHTS for Zika virus inhibitors: Unlinked NS2B-NS3 protease assay (AID 1347151); note: series mostly up to about 52 µM; nearly all actives have a fitted effect of over 80% in size
Procedure, shortened: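 Noncovalent complex of NS2B hydrophilic domain and NS3 protease domain, 25 nM final, in 10 mM Tris-HCl pH 8.0, 0.01% Tween 20. AMC fluorescence change over 15 min at room temperature was fitted to a 4-parameter Hill equation.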

[26] = molecular target: Lysine-specific demethylase 5B (Homo sapiens) (UniProt Q9UGL1); test: Optimization screen for KDM5B Histone Demethylases FDH coupled qHTS against the LOPAC library (AID 1347166)
Procedure, shortened: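 KDM5BDeltaAP (200nM final) preincubated 10 min with compound, then 12.5uM H3K4Me3, 25uM a-ketoglutarate, ascorbate, Fe(II), NAD+ and FDH added; 50mM HEPES pH 7.5, 0.01% Tween-20. NADH fluorescence (340/450 nm) change over 30 min, room temperature.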

[27] = qHTS to identify inhibitors of the type 1 interferon - major histocompatibility complex class I in skeletal muscle: primary screen against the NCATS LOPAC collection (AID 1347405);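 note: lytic HiBiT luminescence reporting HLA-B protein level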
Procedure, shortened: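 Immortalized human C25cl48 myoblasts with HiBiT knocked into endogenous HLA-B*08:01 were stimulated with 4.0 ng/ml IFN-beta and given compounds in a 7-point, 1:4.3 titration from 46 uM final; after 24 hrs, lytic HiBiT luminescence was read.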

[28] = qHTS for inhibitors of adenylyl cyclases using a fission yeast platform: a pilot screen against the NCATS LOPAC library (AID 1347410)
Procedure, shortened: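 S. pombe CHP2027 (AC9-GNAS-PDE4D2) carrying a PKA-repressed fbp1-GFP reporter was exposed to LOPAC compounds (final up to 57 µM) for 18 h at 30C in the dark, in EMM with histidine, lysine and uracil; GFP gain-of-signal read by laser scanning cytometry.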

[29] = Validation qHTS assay for inhibitors of Activation Induced Cytidine Deaminase (AID): UDG Counterscreen signal (AID 1347427)
Procedure, shortened: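 Counterscreen read of UDG activity (2 U/mL, 4/3x) in the FRET deamination format with AID (1 uM, 4/3x), DJC20/DJC23 substrates (250 nM, 4x), 4 h at room temperature. NaOH stop, fluorescence at 560 ex/665 em.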

[30] = molecular target: Single-stranded DNA cytosine deaminase (Homo sapiens) (UniProt Q9GZX7); test: Validation qHTS assay for inhibitors of Activation Induced Cytidine Deaminase (AID): AID signal (AID 1347429)
Chain of Single-stranded DNA cytosine deaminase (Homo sapiens) (Q9GZX7 whole entry, looked up): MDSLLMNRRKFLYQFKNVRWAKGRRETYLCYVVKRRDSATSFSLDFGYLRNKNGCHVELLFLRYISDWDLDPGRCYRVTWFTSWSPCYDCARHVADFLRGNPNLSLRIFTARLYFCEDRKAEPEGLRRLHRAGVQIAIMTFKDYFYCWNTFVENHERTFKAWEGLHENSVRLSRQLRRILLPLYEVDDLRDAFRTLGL
Procedure, shortened: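 AID and UDG were combined and compounds added at final up to 114 uM, then DJC20/DJC23 FRET substrate was added for 4 hr at room temperature. NaOH was then added for 30 min before fluorescence was read at 540/590 nm.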

Measured: Potency

CC[N+](CC)(CC)CC
inactive: all assays above
